# Measured values as given in PubChem BioAssay AID1159580 (chemical genetic matrix, 2015).
# About 2,000 (36%) of roughly 5,500 compounds were called active. Another 18% or so got no clear call; they are omitted. The list shows a part of the results. Values without a mark were called inactive. No stated cut-off is given here; in the data, active means normalized growth mostly below about 0.91 (no sharp cut-off); inconclusive means no clear call, values can overlap the other calls; inactive means mostly above about 0.92.
# Assay: chemical genetic growth profiling, strain panel (AID 1159580);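 further: tested at 20 µM; growth read once vehicle control cultures reached saturation at 30 °C; 1 = growth at the plate median or of vehicle wells; lower values mean less growth of the strain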
# Settings: growth OD
smiles,measurement,setting,value
COc1ccc(C(=O)CC(=O)c2ccc(C(C)(C)C)cc2)cc1,normalized growth,"S. cerevisiae deletion strains, locus YJR075W, strain HOC1, active compounds read low",0.936
same,normalized growth,"S. cerevisiae deletion strains, locus YKL009W, strain mrt4, active compounds read low",1.02
same,normalized growth,"S. cerevisiae deletion strains, locus YKL068W, active compounds read low",0.996
same,normalized growth,"S. cerevisiae deletion strains, locus YKL085W, strain MDH1 (second series), active compounds read low",0.989
same,normalized growth,"S. cerevisiae deletion strains, locus YKL085W, strain MDH1, active compounds read low",0.989
same,normalized growth,"S. cerevisiae deletion strains, locus YKL160W, strain elf1, active compounds read low",0.982
same,normalized growth,"S. cerevisiae deletion strains, locus YKL190W, strain CNB1, active compounds read low",0.986
same,normalized growth,"S. cerevisiae deletion strains, locus YKR001C, strain vps1, active compounds read low",1
same,normalized growth,"S. cerevisiae deletion strains, locus YKR026C, strain gcn3, active compounds read low",0.988
same,normalized growth,"S. cerevisiae deletion strains, locus YKR091W, strain srl3, active compounds read low",0.99
same,normalized growth,"S. cerevisiae deletion strains, locus YLL001W, strain dnm1, active compounds read low",0.998
same,normalized growth,"S. cerevisiae deletion strains, locus YLL026W, active compounds read low",0.998
same,normalized growth,"S. cerevisiae deletion strains, locus YLL041C, strain sdh2, active compounds read low",0.972
same,normalized growth,"S. cerevisiae deletion strains, locus YLR027C, strain aat2, active compounds read low",0.988
same,normalized growth,"S. cerevisiae deletion strains, locus YLR039C, strain RIC1, active compounds read low",0.884
same,normalized growth,"S. cerevisiae deletion strains, locus YLR058C, strain SHM2, active compounds read low",1.01
same,normalized growth,"S. cerevisiae deletion strains, locus YLR102C, strain apc9, active compounds read low",1
same,normalized growth,"S. cerevisiae deletion strains, locus YLR113W, strain HOG1, active compounds read low",0.969
same,normalized growth,"S. cerevisiae deletion strains, locus YLR221C, strain rsa3, active compounds read low",0.937
same,normalized growth,"S. cerevisiae deletion strains, locus YLR258W, strain gsy2, active compounds read low",0.971
same,normalized growth,"S. cerevisiae deletion strains, locus YLR262C, strain YPT6 (second series), active compounds read low",0.801 (active)
same,normalized growth,"S. cerevisiae deletion strains, locus YLR262C, strain YPT6, active compounds read low",0.903
same,normalized growth,"S. cerevisiae deletion strains, locus YLR268W, strain sec22, active compounds read low",1
same,normalized growth,"S. cerevisiae deletion strains, locus YLR320W, strain mms22, active compounds read low",0.956
same,normalized growth,"S. cerevisiae deletion strains, locus YLR330W, strain CHS5, active compounds read low",1
same,normalized growth,"S. cerevisiae deletion strains, locus YLR342W, strain FKS1 (second series), active compounds read low",1.1
same,normalized growth,"S. cerevisiae deletion strains, locus YLR342W, strain FKS1, active compounds read low",0.992
same,normalized growth,"S. cerevisiae deletion strains, locus YLR357W, strain rsc2, active compounds read low",1.03
same,normalized growth,"S. cerevisiae deletion strains, locus YLR370C, strain arc18, active compounds read low",1
same,normalized growth,"S. cerevisiae deletion strains, locus YLR371W, strain rom2, active compounds read low",1.01
same,normalized growth,"S. cerevisiae deletion strains, locus YLR384C, strain iki3, active compounds read low",1.01
same,normalized growth,"S. cerevisiae deletion strains, locus YLR418C, strain cdc73, active compounds read low",0.952
same,normalized growth,"S. cerevisiae deletion strains, locus YML016C, strain PPZ1, active compounds read low",1
same,normalized growth,"S. cerevisiae deletion strains, locus YML032C, strain rad52, active compounds read low",1
same,normalized growth,"S. cerevisiae deletion strains, locus YML120C, strain ndi1, active compounds read low",1
same,normalized growth,"S. cerevisiae deletion strains, locus YML124C, strain tub3, active compounds read low",1
same,normalized growth,"S. cerevisiae deletion strains, locus YMR058W, strain fet3, active compounds read low",0.996
same,normalized growth,"S. cerevisiae deletion strains, locus YMR078C, strain ctf18, active compounds read low",1.01
same,normalized growth,"S. cerevisiae deletion strains, locus YMR125W, strain sto1, active compounds read low",0.977
same,normalized growth,"S. cerevisiae deletion strains, locus YMR129W, active compounds read low",0.983
same,normalized growth,"S. cerevisiae deletion strains, locus YMR205C, strain PFK2, active compounds read low",0.97
same,normalized growth,"S. cerevisiae deletion strains, locus YMR223W, strain ubp8, active compounds read low",1
same,normalized growth,"S. cerevisiae deletion strains, locus YMR231W, strain pep5, active compounds read low",1.02
same,normalized growth,"S. cerevisiae deletion strains, locus YMR263W, strain SAP30, active compounds read low",0.988
same,normalized growth,"S. cerevisiae deletion strains, locus YMR307W, strain GAS1, active compounds read low",0.746
same,normalized growth,"S. cerevisiae deletion strains, locus YNL067W, strain RPL9B, active compounds read low",0.912
same,normalized growth,"S. cerevisiae deletion strains, locus YNL071W, strain lat1, active compounds read low",0.998
same,normalized growth,"S. cerevisiae deletion strains, locus YNL128W, strain TEP1, active compounds read low",0.98
same,normalized growth,"S. cerevisiae deletion strains, locus YNL153C, strain GIM3, active compounds read low",0.996
same,normalized growth,"S. cerevisiae deletion strains, locus YNL183C, strain NPR1, active compounds read low",0.958
same,normalized growth,"S. cerevisiae deletion strains, locus YNL209W, strain ssb2, active compounds read low",1.02
same,normalized growth,"S. cerevisiae deletion strains, locus YNL233W, strain BNI4, active compounds read low",0.995
same,normalized growth,"S. cerevisiae deletion strains, locus YNL248C, strain rpa49, active compounds read low",0.963
same,normalized growth,"S. cerevisiae deletion strains, locus YNL250W, strain rad50, active compounds read low",0.993
same,normalized growth,"S. cerevisiae deletion strains, locus YNL271C, strain bni1, active compounds read low",1
same,normalized growth,"S. cerevisiae deletion strains, locus YNL298W, strain CLA4, active compounds read low",1.02
same,normalized growth,"S. cerevisiae deletion strains, locus YNL307C, strain MCK1, active compounds read low",1.01
same,normalized growth,"S. cerevisiae deletion strains, locus YNL322C, strain KRE1 (second series), active compounds read low",1.01
same,normalized growth,"S. cerevisiae deletion strains, locus YNL322C, strain KRE1, active compounds read low",0.994
same,normalized growth,"S. cerevisiae deletion strains, locus YNR049C, strain mso1, active compounds read low",0.987
same,normalized growth,"S. cerevisiae deletion strains, locus YNR052C, strain pop2, active compounds read low",1.01
same,normalized growth,"S. cerevisiae deletion strains, locus YOL006C, strain TOP1, active compounds read low",0.82
same,normalized growth,"S. cerevisiae deletion strains, locus YOL012C, strain htz1",1.06
same,normalized growth,"S. cerevisiae deletion strains, locus YOL147C, strain pex11, active compounds read low",1
same,normalized growth,"S. cerevisiae deletion strains, locus YOR001W, strain rrp6, active compounds read low",0.979
same,normalized growth,"S. cerevisiae deletion strains, locus YOR061W, strain CKA2, active compounds read low",1
same,normalized growth,"S. cerevisiae deletion strains, locus YOR069W, strain VPS5, active compounds read low",1
same,normalized growth,"S. cerevisiae deletion strains, locus YOR070C, strain gyp1, active compounds read low",0.986
same,normalized growth,"S. cerevisiae deletion strains, locus YOR080W, strain dia2, active compounds read low",1.01
same,normalized growth,"S. cerevisiae deletion strains, locus YOR083W, strain WHI5, active compounds read low",0.98
same,normalized growth,"S. cerevisiae deletion strains, locus YOR106W, strain vam3, active compounds read low",0.904
same,normalized growth,"S. cerevisiae deletion strains, locus YOR136W, strain idh2, active compounds read low",0.99
same,normalized growth,"S. cerevisiae deletion strains, locus YOR144C, strain elg1, active compounds read low",1
same,normalized growth,"S. cerevisiae deletion strains, locus YOR184W, strain ser1, active compounds read low",0.955
same,normalized growth,"S. cerevisiae deletion strains, locus YOR231W, strain MKK1, active compounds read low",1.01
same,normalized growth,"S. cerevisiae deletion strains, locus YOR265W, strain rbl2, active compounds read low",0.998
same,normalized growth,"S. cerevisiae deletion strains, locus YOR270C, strain vph1, active compounds read low",0.827
same,normalized growth,"S. cerevisiae deletion strains, locus YOR290C, strain snf2, active compounds read low",0.991
same,normalized growth,"S. cerevisiae deletion strains, locus YOR316C, strain cot1, active compounds read low",1
same,normalized growth,"S. cerevisiae deletion strains, locus YPL051W, strain arl3, active compounds read low",0.992
same,normalized growth,"S. cerevisiae deletion strains, locus YPL055C, strain LGE1, active compounds read low",0.88
same,normalized growth,"S. cerevisiae deletion strains, locus YPL078C, strain atp4, active compounds read low",0.998
same,normalized growth,"S. cerevisiae deletion strains, locus YPL106C, strain sse1, active compounds read low",1
same,normalized growth,"S. cerevisiae deletion strains, locus YPL240C, strain hsp82, active compounds read low",0.995
same,normalized growth,"S. cerevisiae deletion strains, locus YPL241C, strain CIN2, active compounds read low",0.988
same,normalized growth,"S. cerevisiae deletion strains, locus YPL256C, strain CLN2, active compounds read low",1
same,normalized growth,"S. cerevisiae deletion strains, locus YPR119W, strain clb2, active compounds read low",0.998
same,normalized growth,"S. cerevisiae deletion strains, locus YPR141C, strain kar3, active compounds read low",0.996
same,normalized growth,"S. cerevisiae deletion strains, locus YPR163C, strain tif3, active compounds read low",1.01
same,normalized growth,"S. cerevisiae deletion strains, locus YPR167C, strain met16, active compounds read low",1
same,normalized growth,"S. cerevisiae deletion strains, strain wtn01, active compounds read low",0.996
same,normalized growth,"S. cerevisiae strains, strain wild type, active compounds read low",0.975
